Screening results (PubChem)
This is a sample that favours compounds with a hit; in the whole collection about 2.8% have one here.
HEK293 viab: cell viability loss counter-screen | HEK-293-SNCA-luc viability, GF-AFC fluorescence, 24 h | Potency, µM (series often up to 57.1 µM), usual class: cytotoxic | 150,000 compounds, 0.12% hits; also: nearly all actives have a fitted effect of over 30% in size
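HEK-293-SNCA-luc cells (1500/well) plated 24 h, then exposed 24 h to a dilution series; GF-AFC added 30 min at 37C, fluorescence 405/540 nm; normalised to medium-only and DMSO wells, Hill fit.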
SNCA expr inh: inhibitors of alpha-synuclein (SNCA) gene expression. HEK-293 SNCA-luciferase knock-in, luminescence, 24 h. Potency, µM (titrated, usually from 57.2 µM), most hits filed as inhibitors. 140,000 compounds, 0.17% hits. AID 1671194; also: nearly all actives have a fitted effect of over 45% in size
IP6K1 inh: inhibitors of human IP6K1 | Q92551 | activity change, % (series mostly up to about 58 µM) | 140,000 compounds, 0.81% hits | IP6K1 kinase, ADP-Glo luminescence, 2 h; hits give low values; in the data active = activity change below about -25%
Target sequence (Q92551 whole entry, looked up): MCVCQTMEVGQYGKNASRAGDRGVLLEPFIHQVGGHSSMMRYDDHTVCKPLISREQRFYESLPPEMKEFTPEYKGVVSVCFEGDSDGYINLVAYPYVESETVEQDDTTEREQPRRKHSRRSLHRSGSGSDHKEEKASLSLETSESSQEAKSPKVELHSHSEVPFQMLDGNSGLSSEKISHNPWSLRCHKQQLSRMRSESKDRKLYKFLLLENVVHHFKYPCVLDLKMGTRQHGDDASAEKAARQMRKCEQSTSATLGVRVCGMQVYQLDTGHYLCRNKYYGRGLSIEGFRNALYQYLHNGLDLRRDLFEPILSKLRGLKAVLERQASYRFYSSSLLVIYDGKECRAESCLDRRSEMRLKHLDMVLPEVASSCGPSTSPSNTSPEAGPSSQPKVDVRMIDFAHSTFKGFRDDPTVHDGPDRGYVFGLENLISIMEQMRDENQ
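ADP-Glo luminescence measures ADP made by human IP6K1 during a 2 h RT reaction with ATP/IP6 (mix at 1.3 mM/130 uM); top library doses 57.5 and 19.1 uM final.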
KDM5B inhibitor: KDM5B demethylase inhibition; Q9UGL1; 220,000 compounds, 2.6% hits; Potency, µM (series often up to 57.7 µM), usual class: inhibitors; KDM5B demethylase, FDH-coupled NADH fluorescence (FDH is formaldehyde dehydrogenase); AID 1347165; also: nearly all actives have a fitted effect of over 70% in size
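Measured: NADH fluorescence change, 30 min, RT. System: KDM5BΔAP 200 nM final, H3K4me3 peptide, α-KG, Fe(II), ascorbate, NAD⁺ plus FDH, pH 7.5 HEPES. Compounds: titrated, 10 min pre-incubation with enzyme.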
Hits are given with their value; - = inactive; ? = inconclusive; . = not tested or not shown. Unless noted, calls follow the shape of the dose curve; as a rule, active = well fitted curve in the direction sought with a large enough effect; inconclusive = small, poorly fitted or top-dose-only effect, or another doubt; inactive = no such curve, though single readings can be large; an effect the other way counts as inactive or inconclusive.

SMILES	HEK293 viab	SNCA expr inh	IP6K1 inh	KDM5B inhibitor
CCCCC(=O)N/N=C(\C)Cc1ccccc1	.	.	.	-
Cc1[nH]c(=O)c(C#N)cc1C(=O)N1CCC2(CC1)C(=O)Nc1ccccc12	-	-	-	22.4µM
Cc1ccc(C2Cn3nnc(-c4noc(-c5ccc(N(C)C)cc5)n4)c3CO2)cc1 (configuration not stated)	-	-	-	?
Cc1ccc(-c2nc3cnccn3c2NCCC(=O)NCc2ccco2)cc1	?	?	-	28.2µM
Cc1ccc2c(C(=O)N3CCOCC3)cc(NC(=O)C3CCC3)cc2n1	-	-	-	22.4µM
CCc1noc(-c2nc(-c3ccc(OC)c(OC)c3)no2)n1	-	-	-	-
O=C(NC12CC3CC(CC(C3)C1)C2)c1csc2c1CCCC2	.	.	.	-
CN1CCN(c2cc(=O)c3ccnc(-c4ccnn4C)c3o2)CC1	-	?	-	39.8µM
COc1ccc(CC(=O)N2CCC[C@H]2c2nc(-c3ccc(OC)c(OC)c3)no2)cc1Cl	-	-	-	?
COC[C@@H]1CN(C(=O)c2ccc(OC)nc2)C[C@H]1C(N)=O	-	-	-	-
Cc1ccc2c(n1)N(C)[C@H](CO)CCN(CC1CCCCC1)C2	-	-	-	35µM
COC(=O)N1CC2=CC(C)(C)COc3ccc(OC)c(c32)C1	.	.	-	.
CC(C)N1C(=O)CO[C@H]2CCN(Cc3ccccn3)CC[C@@H]21	-	-	-	35.5µM
Cc1cn2nc(C(=O)N3CCN(c4ccccn4)CC3)cc2c(N2CCCC2)n1	?	-	-	25µM
Cc1c(NC(=O)c2ccc([N+](=O)[O-])o2)cccc1-c1nc2ccccc2o1	.	.	.	-
CC(C)NC(=O)c1nc(C(C)(C)C)c2cnccn12	-	-	-	126µM
C=CCC(=O)N1CCCC1C(=O)Nc1ccccc1-c1ccc(OC)cc1 (configuration not stated)	-	-	-	?
CC(C)NC(=O)N1CCCCCC1CN1CCCC1 (configuration not stated)	-	-	-	?
COc1ccc(CCC(=O)N[C@@H]2CN(c3ncccn3)C[C@H]2CN(C)C)cc1	-	-	-	22µM
COc1ccc(S(=O)(=O)N2CC[C@@H](CC(=O)O)[C@@H](CC3=NCCc4cc(OC)c(OC)cc43)C2)cc1	-	-	-	-
CC(C)NC(=O)c1cc(Br)cn2ccnc12	-	-	-	40µM
COCC(=O)NC[C@H]1OC[C@@H](NC2CCCCC2)[C@@H]1O	-	-	-	-
CCC(C)[C@H](NC(=O)C1CCC(CNC(=O)[C@@H]2CCCN2C(=O)OC(C)(C)C)CC1)C(=O)O (some centres not stated)	.	.	.	-
O=C(OCc1ccccc1)N1CCC2(CC1)C(=NC1CCCCC1)NC(=O)N2c1cccnc1	-	-	-	28µM
Cc1ccc(C(=O)NCc2cccnc2Oc2ccccc2F)c(=O)n1C	-	-	-	28µM
SMILES	HEK293 viab	SNCA expr inh	IP6K1 inh	KDM5B inhibitor
O=C1Nc2ccc(-c3ccc4c(c3)OCO4)cc2C(=O)N2CCN(C(=O)COc3ccccc3)C[C@H]12	-	-	-	28µM
CO[C@H]1C(=O)N(C2CCN(C(=O)c3cccc4[nH]ccc34)CC2)[C@H]1c1ccncc1	-	-	-	25µM
CC1=C[C@@H](CO)[C@H](C(C)C)C[C@H]1Cc1nnc(-c2ccc(N(C)C)cc2)o1	-	-	-	32µM
COc1cccc(CCNC(=O)c2c(C)noc2-c2ccccc2OC)c1	-	-	-	-
CCOc1ccc(NC(=O)CSC2=Nc3ccccc3C3=NC(CC(=O)NCc4ccco4)C(=O)N23)cc1 (configuration not stated)	-	-	-	?
COc1ccc(CCNC(=O)c2ccc3nnc(-c4cc(C(F)(F)F)cc(C(F)(F)F)c4)n3c2)cc1	-	?	-	.
Cc1noc(C)c1-c1cc(-c2cccc(N3CCOCC3)c2)cn2cncc12	-	-	-	35.5µM
CC(C)Cc1nc2nccc(-c3ccsc3)n2n1	-	-	-	28µM
CCOc1ccc(N(C(C)C(=O)N(Cc2ccccc2)Cc2ccccc2)S(C)(=O)=O)cc1 (configuration not stated)	.	.	.	-
CC(=O)Nc1ccc(CN2CCn3c(nnc3C3CCNCC3)C2)cc1	-	-	-	13µM
